Source: PubChem BioAssay
Most compounds without a hit are left out; they make up all but 1.6% or so of the library.
KCNQ2 inh – blocks the rat KCNQ2 potassium channel; O88943; B-score at 10 µM; CHO-K1 KCNQ2, FluxOR thallium flux, 20 min; stronger effect = lower value; AID 2156; 310,000 compounds, 1.1% hits;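 active = fluorescence ratio B-score at most minus 3 library SDs, with starting brightness B-score within 2 library SDs, cut at about -5.5 in these data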
Target sequence (O88943 whole entry, looked up): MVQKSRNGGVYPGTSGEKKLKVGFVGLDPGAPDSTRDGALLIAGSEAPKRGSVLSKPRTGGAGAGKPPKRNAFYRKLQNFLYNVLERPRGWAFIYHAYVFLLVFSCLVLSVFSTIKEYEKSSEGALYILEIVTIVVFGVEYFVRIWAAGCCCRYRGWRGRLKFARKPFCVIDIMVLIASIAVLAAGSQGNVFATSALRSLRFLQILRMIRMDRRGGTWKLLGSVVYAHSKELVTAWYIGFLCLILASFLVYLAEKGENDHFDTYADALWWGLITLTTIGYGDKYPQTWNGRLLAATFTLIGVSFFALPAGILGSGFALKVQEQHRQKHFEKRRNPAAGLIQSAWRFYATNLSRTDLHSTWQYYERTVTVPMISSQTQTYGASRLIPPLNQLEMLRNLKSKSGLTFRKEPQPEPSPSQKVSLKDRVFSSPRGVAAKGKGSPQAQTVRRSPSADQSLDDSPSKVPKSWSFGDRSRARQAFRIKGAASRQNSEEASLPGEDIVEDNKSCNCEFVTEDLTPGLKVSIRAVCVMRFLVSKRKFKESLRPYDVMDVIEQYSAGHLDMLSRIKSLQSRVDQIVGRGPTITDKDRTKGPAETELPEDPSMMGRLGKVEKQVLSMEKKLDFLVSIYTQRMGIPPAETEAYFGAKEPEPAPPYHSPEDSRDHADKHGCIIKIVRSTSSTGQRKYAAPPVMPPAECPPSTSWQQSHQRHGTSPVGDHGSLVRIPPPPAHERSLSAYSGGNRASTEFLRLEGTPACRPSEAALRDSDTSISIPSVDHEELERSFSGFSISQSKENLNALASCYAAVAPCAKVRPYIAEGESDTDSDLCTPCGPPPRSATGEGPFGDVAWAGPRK
KCNQ2 pot – enhances the rat KCNQ2 potassium channel; O88943; CHO-K1 KCNQ2, FluxOR thallium flux fluorescence; stronger effect = higher value; B-score at 10 µM; 310,000 compounds, 0.54% hits; AID 2239;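 active = fluorescence ratio B-score at least 3 SD of library B-scores, with initial fluorescence B-score within 3 of them, cut at about 5.3 in these data; same plate scores as AID 2156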;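 note: B-score of peak minus minimum over baseline fluorescence ratio after K+ and Tl+ stimulus; positive B-score means potentiation of KCNQ2 with more thallium influx and brighter signal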
Numbers without * were called inactive; i = inactive; / = no result shown.

SMILES	KCNQ2 inh	KCNQ2 pot
COC(=O)c1ccc([C@H](NC(=O)c2ccco2)[C@]2(C)C[C@H]2C2CCCCC2)cc1	-6*	-6
O=C(NCC1CCCO1)c1cc2ccccc2o1 (centres undefined)	i	0.49
COc1ccc(CCNC(=O)c2coc(=O)c(Br)c2)cc1	i	0.05
COc1ccc(NC(=O)/C(Cl)=C(/Cl)S(=O)(=O)Cc2ccccc2)cn1	i	5.5*
O=C(Nc1ccc(F)cc1F)c1sccc1SCc1cccc(C(F)(F)F)c1	-5.9*	-5.9
COc1ccc(Cl)cc1NC(=O)CN(C)C(=O)c1n[nH]c2ccccc12	i	1.1
CCOC(=O)CCSc1nc(C(C)(C)C)cc(C(F)(F)F)c1C#N	i	/
COc1ccc(CCN(C)C(=O)CSc2nnc(C3CC3)n2N)cc1OC	i	0.49
COc1cccc(N2CCN(C(=O)c3cccc(N4C(=O)NC5CC4(C)Oc4c(OC)cccc45)c3)CC2)c1 (centres undefined)	i	1.1
CO/N=C(\Cn1ncc(NC2CCCCC2)c(Br)c1=O)c1ccc(Cl)cc1	-6.2*	-6.2
CC(=O)c1ccc(C(=O)N2CCCC(CNC(=O)c3ccccc3Cl)C2)cc1 (centres undefined)	i	/
CC1=NN(C(=O)c2cc(C)nn2C)C(O)(C(F)(F)F)C1 (centres undefined)	i	6*
COc1cc(NC(=S)NCc2cccnc2)cc(OC)c1OC	i	0.03
COc1cccc(C(c2nnnn2Cc2ccco2)N2CCN(c3cccc(C)c3C)CC2)c1OC (centres undefined)	-6.2*	-6.2
COc1ccc(OC)c(-c2cc(C(=O)Nc3cccc(Cl)c3)no2)c1	-7.5*	-7.5
CCc1cc(C(=O)OC)c(NC(=O)CC2NCCNC2=O)s1 (centres undefined)	i	0.96
Cc1cccc(N(Cc2ccccc2)C(=O)c2cccc(S(=O)(=O)N3CC(C)OC(C)C3)c2)c1 (centres undefined)	i	/
O=C1CN(c2nc(-c3cccnc3)nc3sc4c(c23)CCCC4)CCN1	-5.7*	-5.7
Cc1ccc(Nc2cnn(C34CC5CC(CC(CC(=O)O)(C5)C3)C4)c(=O)c2Cl)c(Cl)c1	i	1.1
CC(C)(C)c1ccc(-c2cc(C(=O)NNC(=O)Nc3ccccc3)c3ccccc3n2)cc1	i	/
CCc1ccccc1N1CCN(S(=O)(=O)c2cc(OC)ccc2OC)CC1	-7.1*	-7.1
Cc1c(Cl)cccc1-n1c(SCC(=O)NCc2ccccc2Cl)nnc1-c1ccncc1	-6.4*	-6.4
O=C(C[n+]1cc(Br)cc2ccccc21)c1ccc(Br)cc1	-6.1*	-6.1
CCOC(=O)/C(C#N)=C/Nc1ccccc1OC(F)(F)F	i	/
O=C(Nc1c2c(nn1-c1ccccc1)CS(=O)(=O)C2)c1ccccc1C(F)(F)F	i	1.2
SMILES	KCNQ2 inh	KCNQ2 pot
COc1ccc(-c2cc(=O)oc3c(C)c(OC(C)C(=O)Nc4ccc(CN5CCOCC5)cc4)ccc23)cc1 (centres undefined)	i	/
Cc1ccc(N(C)S(=O)(=O)c2ccc(-c3cc(C)no3)s2)cc1	-6.5*	-6.5
CSCCC(NC(=O)COc1ccccc1)C(=O)OC(C)C(=O)Nc1ccccc1C (centres undefined)	i	0.66
O=c1c2c(n3nnnc3n1Cc1ccccc1)-c1ccccc1CC21CCCC1	i	/
COc1cccc(N2CCN(S(=O)(=O)c3ccc(-n4cnnn4)cc3)CC2)c1	i	/
COCCNC(=O)C1CCCN(S(=O)(=O)c2ccc3c(c2)CC(C)N3C(=O)C2CC2)C1 (centres undefined)	i	/
Cc1ccc2c(C)c(C(=O)NCCN3CCOC3=O)oc2c1C	i	5.5*
CC(C)c1ccccc1N=C1SCCCN1C(=O)c1cccc(N2C(=O)CCC2=O)c1	i	/
Oc1ccc(Br)cc1C=Nc1ccc(Cl)cc1	i	2.2
CCc1nc2ccccc2c(C(=O)OCC(=O)NCc2ccc3c(c2)OCO3)c1C	-5.8*	-5.8
O=C(CCc1ccccc1)NC1CCSC1=O (centres undefined)	i	0.52
CC1=NN(C(=O)c2c(Br)c(C)nn2C)C(O)(C(F)(F)F)C1 (centres undefined)	i	11*
C=CCn1c(SCC(=O)Nc2ccc(N3CCOCC3)cc2)nc2ccccc2c1=O	i	1.3
CN(C)c1cccc(C(=O)NCc2ccc3c(c2)OCO3)c1	i	/
COc1cc(CNCCO)cc(Cl)c1OCc1ccccc1Cl	i	/
O=C(CCNc1cccc(Cl)c1)c1ccco1	i	/
COc1ccc(/C=C/c2nc(-c3ccccc3O)n[nH]2)cc1OC	i	10*
CC(C)CCC(C(=O)O)C(C)CC(=O)NNC(=O)c1ccco1 (centres undefined)	i	0.11
